Source: PubChem BioAssay
A selection: hits, their analogues and other compounds. The true share with any hit is near 12%.
BAZ2B inh = BAZ2B (human) inhibition | AlphaScreen BAZ2B-H3K14Ac peptide displacement | Potency, µM (doses to about 114 µM), inactives show at the top dose activity change, negative = inhibition, hits mostly inhibitors | 360,000 tested, 4.4% active | AID 504333; also: % is scaled to controls: 0 for no effect and ±100 for the full control effect; nearly all actives have a fitted effect of over 60% in size
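AlphaScreen displacement of biotin-H3(5-23)K14Ac peptide (50 nM final) from BAZ2B (50 nM final) in PBS pH 7.4, 0.01% Tween-20; complex preformed 30 min RT, then compounds (top 110 uM) 30 min RT, beads 20 min dark.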
JMJD2A Tudor = JMJD2A Tudor domain (human) inhibition. AlphaScreen JMJD2A-Tudor / H3K4me3 peptide binding. O75164. Potency, µM (titrated, usually from 114 µM), for inactives: at the highest dose activity change, negative = inhibition, usual class: inhibitors. 390,000 tested, 4.4% active; also: % is scaled to controls: 0 for no effect and ±100 for the full control effect; nearly all actives have a fitted effect of over 50% in size
Sfp inh = Sfp phosphopantetheinyl transferase inhibition; Q9F4F7; Biochemical Sfp PPTase activity, qHTS; Potency, µM, without a hit: largest response in the series, negative = inhibition, usual class: inhibitors; 310,000 tested, 3.5% active;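 also: the enzyme is Sfp with the accession as filed and its product quenches rhodamine fluorescence; 0% = enzyme reaction without inhibitor and -100% = no enzyme wells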
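Compounds were incubated with enzyme (final 15 nM) for 15 min at room temperature before substrate addition started the reaction. Fluorescence at 525 nm excitation, 598 nm emission was recorded immediately and after 30 minutes.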
G9a inh = inhibitors of human histone lysine methyltransferase G9a; Q96KQ7; G9a H3K9 monomethylation, AlphaScreen, 2 h; Potency, µM (doses to about 102 µM), for the others: top-dose activity, negative = inhibition, most hits filed as inhibitors; 350,000 tested, 8.8% active; AID 504332; also: % is scaled to controls: 0 for no effect and ±100 for the full control effect; nearly all actives have a fitted effect of over 75% in size
Target sequence (Q96KQ7 913-1193 limits assumed): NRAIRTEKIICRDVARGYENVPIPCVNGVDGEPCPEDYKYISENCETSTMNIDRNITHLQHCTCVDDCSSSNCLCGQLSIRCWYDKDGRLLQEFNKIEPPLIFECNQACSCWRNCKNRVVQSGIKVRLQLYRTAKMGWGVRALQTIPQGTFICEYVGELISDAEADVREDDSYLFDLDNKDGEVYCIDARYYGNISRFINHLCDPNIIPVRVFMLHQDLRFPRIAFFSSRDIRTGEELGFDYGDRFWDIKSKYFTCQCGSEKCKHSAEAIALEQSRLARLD
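Methyltransferase reactions run at room temperature for 2 h (20 nM enzyme, 500 nM biotin-H3K9 peptide, 20 uM SAM) after a 15 min compound preincubation; product detected by AlphaScreen beads and anti-H3K9me1 antibody.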
HP1b chromo inh = HP1-beta chromodomain-methylated histone interaction inhibition | AID 540317 | 390,000 tested, 0.56% active | P83916 | AlphaScreen HP1-beta / biotin-H3K9me3 peptide binding | Potency, µM (series often up to 114 µM), without a hit: at the highest dose activity change, negative = inhibition, usual class: inhibitors; also: nearly all actives have a fitted effect of over 70% in size
Target sequence (P83916 whole entry, looked up): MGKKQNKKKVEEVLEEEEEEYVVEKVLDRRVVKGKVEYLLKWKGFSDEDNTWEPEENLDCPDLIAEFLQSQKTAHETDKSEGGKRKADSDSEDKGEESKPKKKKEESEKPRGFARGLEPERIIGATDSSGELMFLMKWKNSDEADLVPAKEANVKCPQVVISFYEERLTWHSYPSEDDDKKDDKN
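Compound inhibition of the preformed complex between 50 nM HP1-beta and 50 nM biotinylated H3K9me3 peptide was read by AlphaScreen. Buffer was PBS pH 7.4 with 0.01% Tween-20. Incubations ran 30 min at room temperature, with 10 ug/mL donor/acceptor beads.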
Active calls of the source: *; [ ] = dose if it differs, or a comment. Calls follow the shape of the dose curve; as a rule, active = well fitted curve in the direction sought with a large enough effect; inconclusive = small, poorly fitted or top-dose-only effect, or another doubt; inactive = no such curve, though single readings can be large; an effect the other way counts as inactive or inconclusive. Potency is read from the fitted curve at half-maximal effect.

CCOc1ccc2nc(SC3CC(=O)N(c4ccc(OC)cc4OC)C3=O)sc2c1 (stereo not drawn) was read as BAZ2B inh -22.3%, JMJD2A Tudor -22.4%, Sfp inh -0.8%, G9a inh 31.6µM* and HP1b chromo inh 34.4%.
COc1ccc(NC2=Nc3cccc4cccc2c34)cc1OC was read as BAZ2B inh -39.0%[57.1 µM], JMJD2A Tudor inconclusive, Sfp inh -18.4%, G9a inh inconclusive and HP1b chromo inh -17.7%.
`O=C(O)COc1ccccc1/C=C1\SC(=S)N(/N=C/c2ccccc2O)C1=O` gave BAZ2B inh 56.2µM*, JMJD2A Tudor inconclusive, Sfp inh inconclusive, G9a inh 10.7%[2.33 µM] and HP1b chromo inh -34.6%.
For O=C(/C=C\c1ccc(O)c(O)c1)O[C@@H](Cc1ccc(O)c(O)c1)C(=O)O the results were Sfp inh 50.1µM*.
COc1ccc(OC)c(NC(=O)COC(=O)c2cc3c(s2)CCC3)c1 was read as BAZ2B inh 10µM*, JMJD2A Tudor 28.2µM*, Sfp inh -22.0% and HP1b chromo inh 14.1µM*.
`O=S(=O)(Nc1ccc(N2CCCCC2)cc1)c1cccs1` gave BAZ2B inh inconclusive, JMJD2A Tudor inconclusive, Sfp inh -23.9%, G9a inh 35.5µM* and HP1b chromo inh -25.9%.
Screening COc1cccc(/C(C)=N/NC(=O)c2ccc(N(C)C)cc2)c1 returned BAZ2B inh -29.6%, JMJD2A Tudor -15.5%, Sfp inh -0.5% and HP1b chromo inh 30.5%.
Screening CCSc1nc2nc(C)cc(C)n2n1 returned BAZ2B inh 3.4%, JMJD2A Tudor 18.9%, Sfp inh 11.6%, G9a inh inconclusive and HP1b chromo inh 20.6%.
`O=C(/C=C/c1ccccc1[N+](=O)[O-])N1CCN(c2ccccc2F)CC1` gave BAZ2B inh inconclusive, JMJD2A Tudor -29.5%, Sfp inh 0.0%, G9a inh 56.2µM* and HP1b chromo inh 13.7%.
COc1ccc(C(C(=O)Nc2ccc(C(C)C)cc2)N(C)C(=O)c2ccc(=O)[nH]c2)cc1 (stereo not drawn) was read as BAZ2B inh -5.9%, JMJD2A Tudor 50.1µM*, Sfp inh 1.5%, G9a inh -34.6% and HP1b chromo inh -16.5%.
`O=C(CSc1ccc(-c2cccnc2)nn1)c1ccc([N+](=O)[O-])cc1` gave BAZ2B inh -15.6%, JMJD2A Tudor -30.3%, Sfp inh -29.9%, G9a inh 22.4µM* and HP1b chromo inh -3.2%.
Screening CC(=O)NC1=NC(=O)/C(=C/c2cc(C)n(-c3ccc(NC(C)=O)cc3)c2C)S1 returned BAZ2B inh inconclusive, JMJD2A Tudor -7.6%, Sfp inh 44.7µM*, G9a inh inconclusive and HP1b chromo inh 43.1%.
`N[C@@H](CCCP(=O)(O)O)C(=O)O` gave Sfp inh 8.3%.
Screening Cc1ccc(S(=O)(=O)N(C)C(=O)NC(=O)NS(=O)(=O)c2ccccc2)cc1 returned JMJD2A Tudor -2.8%, Sfp inh -18.9%, G9a inh inconclusive and HP1b chromo inh 30.4%.
Screening OC(COc1ccccc1)Cn1c2ccccc2c2ccccc21 (stereo not drawn) returned BAZ2B inh 33.6%, JMJD2A Tudor 14.5%, Sfp inh 7.9%, G9a inh 0.9%[59 µM] and HP1b chromo inh 81.9%.
Screening CCOC(=O)CSc1nc2c([nH]c3ccccc32)c(=O)n1-c1ccc(OC)cc1 returned BAZ2B inh -3.9%, JMJD2A Tudor 20µM*, G9a inh 3.3%[59 µM] and HP1b chromo inh 6.4%.
`O=C(O)COc1ccccc1/C=C1\SC(=Nc2ccc(F)cc2)N(c2ccc(F)cc2)C1=O` gave BAZ2B inh 79.4µM*, JMJD2A Tudor -31.0%, Sfp inh inconclusive, G9a inh inconclusive and HP1b chromo inh 32.5%.
Screening COc1ccc(OCCOC(=O)c2[nH]c(C)c(C(C)=O)c2C)cc1 returned BAZ2B inh -28.8%, JMJD2A Tudor -29.4%, Sfp inh 4.7%, G9a inh -4.7% and HP1b chromo inh 5.3%.
O=C1CSC(=S)N1c1cccc(Cl)c1 was read as BAZ2B inh -21.2%, JMJD2A Tudor -13.0%, Sfp inh -3.9%, G9a inh -17.2% and HP1b chromo inh 23.0%.
For O=C(Cn1nnc(-c2ccccc2F)n1)Nc1ccc2c(c1)OCO2 the results were BAZ2B inh 0.3%, JMJD2A Tudor -8.1%, Sfp inh -3.8%, G9a inh 6.2%[59 µM] and HP1b chromo inh 21.1%.
Fc1ccc(CNC2CCN(Cc3ccccc3)CC2)cc1 was read as BAZ2B inh -7.4%, JMJD2A Tudor -22.3%, Sfp inh -6.7% and HP1b chromo inh 19.5%.
CN(Cc1ccccc1)C(=O)c1cc(-c2ccc(Br)cc2)on1 was read as BAZ2B inh 52.2%, JMJD2A Tudor 60.3%, Sfp inh -9.5%, G9a inh 35.3%[59 µM] and HP1b chromo inh 85.0%.
For CC(=O)[C@@H]1[C@@H](C(=O)c2ccccc2)[C@]2(C(=O)Nc3ccccc32)[C@H]2C=Cc3cc(F)ccc3N12 the results were BAZ2B inh inconclusive, JMJD2A Tudor -35.9%, Sfp inh -18.7%, G9a inh 8.91µM* and HP1b chromo inh -30.8%.
CN(C)CCn1c(=S)[nH]c2ncccc2c1=O was read as BAZ2B inh -34.9%, JMJD2A Tudor 6.9%, Sfp inh 50.1µM*, G9a inh 28.2µM* and HP1b chromo inh -0.3%.
O=C1CCCN1CCCNC(=S)Nc1ccccc1 was read as BAZ2B inh 2.4%, JMJD2A Tudor 6.7%[57.1 µM], Sfp inh -28.6% and HP1b chromo inh 55.8%.
For CCOC(=O)c1sc(C)c(C(=O)NC2CCCCC2)c1N the results were BAZ2B inh -2.1%, JMJD2A Tudor 2.2%, Sfp inh 9.6%, G9a inh -0.3% and HP1b chromo inh 27.1%.
`O=C(OCC(=O)N1CCCc2ccccc21)c1cc(S(=O)(=O)N2CCOCC2)ccc1O` gave BAZ2B inh 8.9%, JMJD2A Tudor -16.3%, G9a inh -0.2%[2.33 µM] and HP1b chromo inh 30.1%.
For Cc1ccc(N2CC(c3nnc(Cc4ccc(F)cc4Cl)o3)CC2=O)cc1 (stereo not drawn) the results were BAZ2B inh -1.1%, JMJD2A Tudor 1.7%, G9a inh -27.5%[59 µM] and HP1b chromo inh 7.6%.
`COCCn1nnnc1CN1CCC(O)(c2cccc(C(F)(F)F)c2)CC1` gave BAZ2B inh -15.1%, JMJD2A Tudor -16.3%, Sfp inh 12.4%, G9a inh 79.4µM* and HP1b chromo inh 23.3%.
Clc1ccc(-c2nnc3sc(-c4ccc(Br)o4)nn23)cc1 was read as BAZ2B inh -3.4%, JMJD2A Tudor -10.1%, Sfp inh 6.0%, G9a inh -19.8%[12.7 µM] and HP1b chromo inh 27.7%.
